Records with an inconclusive call do not appear. Where a call stands in place of a potency, no number is given. A number with no mark means an inactive call. Calls of active or inactive are those of the source. Calls come from the whole dose curve; as a rule, active = well fitted curve in the direction sought with a large enough effect; inconclusive = small, poorly fitted or top-dose-only effect, or another doubt; inactive = no such curve, though single readings can be large; an effect the other way counts as inactive or inconclusive.
Experiments:
[1] = P-glycoprotein substrates identified in KB-8-5-11 adenocarcinoma cell line, qHTS therapeutic library screen (AID 1346987); note: nearly all actives have a fitted effect of over 65% in size; for activity change, negative = cytotoxicity: series mostly up to about 44 µM
How it was run: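 KB-8-5-11: colchicine-selected sub-line of KB-3-1 over-expressing P-gp; assay medium lacked colchicine. 72 h drug exposure at 37 degree C, CellTiter-Glo.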

[2] = tested on: Zika virus NS2B-NS3 protease (unlinked complex); experiment: Primary screen GU Rhodamine qHTS for Zika virus inhibitors: Unlinked NS2B-NS3 protease assay (AID 1347159); note: nearly all actives have a fitted effect of over 60% in size; note: potency is the fitted concentration of half-maximal effect
How it was run: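 Compounds, tested up to 114 microM, were incubated for 15 minutes with 25 nM unlinked NS2B-NS3 protease at pH 8.0. Cleavage of 1.5 microM Rhodamine110 substrate was then followed by fluorescence for 15 minutes.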

[3] = tested on: Zika virus NS2B-NS3 protease (linked construct); experiment: Primary screen NINDS Rhodamine qHTS for Zika virus inhibitors (AID 1347160); note: nearly all actives have a fitted effect of over 55% in size
How it was run: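 Percent inhibition, normalized to uninhibited and enzyme-free controls, is fitted to a 4-parameter Hill equation. Fluorescence change comes from a 15-min cleavage of 1.5 microM bis-peptide Rhodamine110 substrate by 25 nM linked NS2B-NS3 at room temperature.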

SMILES | Potency [1] | Potency [2] | Potency [3] | activity change, negative = cytotoxicity [1]
C=C1CCC2[C@](C)(CO)CCC[C@@]2(C)[C@@H]1CCC1=CCOC1=O (some centres not stated) | inactive | inactive | inactive | 
NC1Nc2ccccc2C1(N)CC1NC(=O)C(Cc2ccccc2)NC(=O)C(Cc2ccccc2)NC1=O (configuration not stated) | inactive | inactive | inactive | 
C=C1C(OC(C)=O)CCC2(C)CCC(C(C)(C)O)CC12 (configuration not stated) | inactive | inactive | inactive | 
COc1ccc(/C=C/C(=O)O[C@@H]2[C@@H](O)[C@@H](O)[C@H](O[C@H]3[C@@H]4C=CO[C@@H](O[C@@H]5O[C@H](CO)[C@@H](O)[C@H](O)[C@H]5O)[C@@H]4[C@@]4(CO)O[C@@H]34)O[C@H]2C)cc1 | inactive | inactive | inactive | 
COc1ccc(C2COc3cc(O)ccc3C2)c(O)c1OC (configuration not stated) | inactive | inactive | inactive | 
CC(C)=CC[C@H]1O[C@]2(O)C([C@H]3CCC4[C@@]5(C)CC[C@H](O[C@@H]6O[C@H](CO)[C@H](O)[C@H](O[C@@H]7O[C@H](CO)[C@@H](O)[C@H](O)[C@H]7O)[C@H]6O[C@@H]6O[C@@H](C)[C@H](O)[C@@H](O)[C@H]6O)C(C)(C)C5CC[C@@]4(C)[C@]3(C)[C@H]2O)[C@@]1(C)O (some centres not stated) |  | inactive | inactive | 9.26% [at 9.29 µM]
O=C(CC1CC(c2ccc(F)cc2F)=NO1)N1CCOCC1 (configuration not stated) | inactive | inactive | inactive | 
OC[C@H]1O[C@@H](O[C@H]2[C@H](O)[C@@H](CO)O[C@@H](OCc3ccccc3)[C@@H]2O[C@@H]2OC[C@](O)(CO)[C@H]2O)[C@H](O)[C@@H](O)[C@@H]1O | inactive | inactive | inactive | 
CNc1nc(Cc2ccccc2)nc2c1CCNC[C@@H]2C | inactive | inactive | inactive | 
COc1cc(O)c2c(c1)C1(OC2=O)C(C)=CC(=O)C1O (configuration not stated) | inactive | inactive | inactive | 
CC(C)/C=C1/NC(=O)C(C(C)C)n2c1nc1c(O)cccc1c2=O (configuration not stated) | inactive | inactive | inactive | 
N[C@@H](CC(=O)Nc1ccc(Oc2cc(F)c(F)cc2Br)cc1)C(=O)O | inactive | 70.8 µM (active) | inactive | 
O=C(O)c1cc(C(F)(F)F)ccc1N1CC[C@H](OCc2ccccn2)C1 | inactive | inactive | inactive | 
CNc1nc(Nc2cn(C(C)(C)C#N)nc2C)ncc1C(F)(F)F | inactive | inactive | inactive | 
COc1cc2c(cc1OC)N1C(=O)C[C@@]34C=CC[N@+]5([O-])CC[C@H]2[C@H](CC3)[C@@]145 | inactive | inactive | inactive | 
CCC(C)C(=O)O[C@H]1[C@@H](O[C@H]2O[C@H](CO)[C@@H](O)[C@H](O)[C@H]2O)O[C@H](CO)[C@@H](O)[C@@H]1O (some centres not stated) | inactive | inactive | inactive | 
CC(C)(O)/C=C/C(=O)[C@](C)(O)[C@H]1[C@H](O)C[C@@]2(C)[C@@H]3CC=C4[C@@H](C=C(O[C@@H]5O[C@H](CO)[C@@H](O)[C@H](O)[C@H]5O)C(=O)C4(C)C)[C@]3(C)C(=O)C[C@]12C | inactive | inactive | inactive | 
COC1OC(OC)C(O)(CCC2(C)C(C)CCC3(C)C2CC(O)C(O)C32CO2)C1O (configuration not stated) | inactive | inactive | inactive | 
C=C1C(=O)O[C@@H]2C[C@]3(C)[C@@H](CCC(C)=O)[C@@H]3C[C@H]12 | inactive | inactive | inactive | 
Oc1ccc(CC2NCCc3cc(O)c(O)cc32)cc1 (configuration not stated) | inactive | inactive | inactive | 
CC(C)=CCc1c(O)cc2oc3cc(C)cc(O)c3c2c1C | inactive | 20 µM (active) | inactive | 
COC(=O)C1=C[C@@H](O)[C@@H](O)[C@H](O[C@@H]2O[C@H](CO)[C@@H](O)[C@H](O)[C@H]2OC(=O)/C=C/c2ccccc2)C1 | inactive | inactive | inactive | 
CC(=O)NC1CC(=O)C23C(=O)NC(Cc4c[nH]c5ccccc45)C2C(C)=C(C)C(O)C3/C=C/CC(C)/C=C(/C)C(O)C1O (configuration not stated) | inactive | inactive | inactive | 
COc1ccc(C(=O)CC(=O)O)c2c1C=CC(C)(C)O2 | inactive | inactive | inactive | 
